Reference: PubChem BioAssay (NCATS)
Records with an inconclusive call do not appear. Entries that show only a call come without a potency. Unmarked numbers belong to inactive results. The source made the active and inactive calls. Calls come from the whole dose curve; as a rule, active = well fitted curve in the direction sought with a large enough effect; inconclusive = small, poorly fitted or top-dose-only effect, or another doubt; inactive = no such curve, though single readings can be large; an effect the other way counts as inactive or inconclusive.

Legend:
[1] = target: Metallo-beta-lactamase type 2 (Klebsiella pneumoniae) (UniProt C7C422); test: qHTS to identify inhibitors of the New Delhi Metallo-beta-lactamase (NDM): assay validation screen against the NCATS LOPAC Collection (AID 1794843); note: potency is the fitted concentration of half-maximal effect
Procedure, shortened: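 Absorbance at 485 nm from nitrocefin turnover (50 uM solution added), read at plateau, gives the read-out. Compounds in DMSO were incubated first with 2 nM final NDM-1 in pH 7.0 HEPES buffer containing 1 uM ZnSO4 and 0.01% Tween20.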

[2] = target: Glutathione peroxidase 1 (Homo sapiens) (UniProt P07203); test: Primary qHTS Assay for Inhibitors of Recombinant Selenoprotein Glutathione Peroxidase 1 (GPX1) (AID 1845191); note: nearly all actives have a fitted effect of over 65% in size; note: potency is the fitted concentration of half-maximal effect
Procedure, shortened: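 Recombinant GPX1 (10 nM final) was preincubated with compound for 30 min at room temperature, then reacted with 1 mM GSH, 0.5 mM CHP, 0.5 mM NADPH and 100 nM glutathione reductase; NADPH fluorescence (340/450 nm) was read at 0 and 15 min.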

[3] = target: Phospholipid hydroperoxide glutathione peroxidase GPX4 (Homo sapiens) (UniProt P36969); test: Primary qHTS Assay for Inhibitors of Recombinant Selenoprotein Glutathione Peroxidase 4 (GPX4) (AID 1845192); settings: outcome: dose series up to 50 µM unless noted; note: nearly all actives have a fitted effect of over 65% in size
Procedure, shortened: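 GR-coupled readout: 100 nM GR, 1 mM GSH, 0.5 mM NADPH; NADPH fluorescence (ex 340/em 450 nm) read at t=0 and after 15 min RT. GPX4 200 nM, preincubated 30 min with compound; substrate 0.5 mM CHP.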

[4] = qHTS profiling for inhibitors of Plasmodium falciparum proliferation (AID 504749); note: nearly all actives have a fitted effect of over 60% in size; note: potency is the fitted concentration of half-maximal effect; settings: P. falciparum in erythrocytes, SYBR Green DNA, 72 h
Procedure, shortened: (§1)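 Parasite proliferation within erythrocytes, 72 h exposure. Endpoint: SYBR Green I fluorescence after overnight lysis at room temperature. Controls: 0.29 uM artemisinin, DMSO.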

3D7 = test: as above; settings: P. falciparum in erythrocytes, SYBR Green DNA, 72 h; series mostly up to 28.7 µM
Procedure, shortened: as §1

7G8 = test: as above; settings: P. falciparum in erythrocytes, SYBR Green DNA, 72 h; series mostly up to 28.7 µM
Procedure, shortened: as §1

AA1029 = test: as above; settings: P. falciparum in erythrocytes, SYBR Green DNA, 72 h; series mostly up to 28.7 µM
Procedure, shortened: as §1

AS120 = test: as above; settings: P. falciparum in erythrocytes, SYBR Green DNA, 72 h; series mostly up to 28.7 µM
Procedure, shortened: as §1

ATS189 = test: as above; settings: P. falciparum in erythrocytes, SYBR Green DNA, 72 h; series mostly up to 28.7 µM
Procedure, shortened: as §1

ATS95 = test: as above; settings: P. falciparum in erythrocytes, SYBR Green DNA, 72 h; series mostly up to 28.7 µM
Procedure, shortened: as §1

C2A = test: as above; settings: P. falciparum in erythrocytes, SYBR Green DNA, 72 h; series mostly up to 28.7 µM
Procedure, shortened: as §1

CP185 = test: as above; settings: P. falciparum in erythrocytes, SYBR Green DNA, 72 h; series mostly up to 28.7 µM
Procedure, shortened: as §1

CP191 = test: as above; settings: P. falciparum in erythrocytes, SYBR Green DNA, 72 h; series mostly up to 28.7 µM
Procedure, shortened: as §1

[5] = at 28.7 µM (top of the series), parasite line A
[6] = at 28.7 µM (top of the series), parasite line B
[7] = at 12.8 µM (top of the series), parasite line A
[8] = at 12.8 µM (top of the series), parasite line B

Metallo-beta-lactamase type 2 (Klebsiella pneumoniae), sequence (C7C422 whole entry, looked up): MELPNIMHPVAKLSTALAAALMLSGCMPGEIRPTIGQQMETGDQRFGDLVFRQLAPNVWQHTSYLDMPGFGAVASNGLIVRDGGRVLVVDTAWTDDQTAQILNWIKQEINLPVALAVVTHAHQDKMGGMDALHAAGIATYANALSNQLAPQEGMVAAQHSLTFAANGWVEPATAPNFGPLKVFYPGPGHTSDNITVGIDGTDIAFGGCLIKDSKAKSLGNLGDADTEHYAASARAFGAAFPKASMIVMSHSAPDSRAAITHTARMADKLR
Glutathione peroxidase 1 (Homo sapiens), sequence (P07203 whole entry, looked up): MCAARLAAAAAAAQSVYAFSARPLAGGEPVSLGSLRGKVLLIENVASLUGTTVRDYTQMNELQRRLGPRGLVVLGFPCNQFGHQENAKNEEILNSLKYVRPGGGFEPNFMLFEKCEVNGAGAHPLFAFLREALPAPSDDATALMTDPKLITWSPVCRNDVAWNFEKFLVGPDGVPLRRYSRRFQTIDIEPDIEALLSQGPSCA
Phospholipid hydroperoxide glutathione peroxidase GPX4 (Homo sapiens), sequence (P36969 whole entry, looked up): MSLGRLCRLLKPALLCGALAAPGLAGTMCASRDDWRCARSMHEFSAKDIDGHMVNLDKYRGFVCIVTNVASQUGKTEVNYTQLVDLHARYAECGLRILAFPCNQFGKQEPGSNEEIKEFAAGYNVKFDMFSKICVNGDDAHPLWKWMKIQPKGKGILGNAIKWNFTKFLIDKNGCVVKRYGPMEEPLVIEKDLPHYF

| SMILES | Potency [1] | Potency [2] | outcome [3] | Potency ([4]; parasite line A) | Potency ([4]; parasite line B) | Potency (3D7) | Potency (7G8) | Potency (AA1029) | Potency (AS120) | Potency (ATS189) | Potency (ATS95) | Potency (C2A) | Potency (CP185) | Potency (CP191) | activity, negative = inhibition [4, 5] | activity, negative = inhibition [4, 6] | activity, negative = inhibition [4, 7] | activity, negative = inhibition [4, 8] |
| --- | --- | --- | --- | --- | --- | --- | --- | --- | --- | --- | --- | --- | --- | --- | --- | --- | --- | --- |
| CCNC(=O)N1CCN(CCCC(c2ccc(F)cc2)c2ccc(F)cc2)CC1 | inactive | inactive | inactive | 1.12 µM (active) | 1.26 µM (active) | 7.08 µM (active) | 2 µM (active) | 2.24 µM (active) | 2.24 µM (active) | 1.12 µM (active) | 2.24 µM (active) | 1.41 µM (active) | 0.447 µM (active) | 1.12 µM (active) |  |  |  |  |
| NC(N)=NC(=O)Cc1c(Cl)cccc1Cl | inactive | inactive | inactive | 5.62 µM (active) | 5.01 µM (active) | inactive | 12.6 µM (active) |  |  |  |  |  |  | 8.91 µM (active) |  |  |  |  |
| CSc1ccc(C(=O)c2[nH]c(=O)[nH]c2C)cc1 | inactive | inactive | inactive |  |  | inactive | inactive | inactive | inactive | inactive | inactive | inactive | inactive | inactive | 9.87% | 9.86% |  |  |
| NC/C=C/C(=O)O | inactive | inactive | inactive |  |  | inactive | inactive | inactive | inactive | inactive | inactive | inactive | inactive | inactive | 13.5% | 11.1% |  |  |
| CCO/C([O-])=N/c1c[n+](N2CCOCC2)no1 | inactive | inactive | inactive |  |  | inactive | inactive | inactive | inactive | inactive | inactive | inactive | inactive | inactive |  |  | 2.13% | 0.211% |
| COC(=O)C1=C(C)NC(C)=C(C(=O)OC(C)(C)CN(C)CCC(c2ccccc2)c2ccccc2)C1c1cccc([N+](=O)[O-])c1 (stereo not drawn) | inactive | inactive | inactive | 2 µM (active) | 2 µM (active) | 2.51 µM (active) | 2 µM (active) | 2.51 µM (active) | 2 µM (active) | 2 µM (active) | 3.55 µM (active) | 4.47 µM (active) | 5.01 µM (active) | 3.16 µM (active) |  |  |  |  |
| FC(F)(F)c1ccccc1-n1ccnc1 | inactive | inactive | inactive |  |  | inactive | inactive | inactive | inactive | inactive | inactive | inactive | inactive | inactive | 11.5% | -3.4% |  |  |
| Cc1nc2ccccn2c(=O)c1CCN1CCC(C(=O)c2ccc(F)cc2)CC1 | inactive | inactive | inactive |  |  | inactive | 14.1 µM (active) |  | inactive |  |  |  | inactive | 7.94 µM (active) | -18.1% | 11.2% |  |  |
| O=C(O)CCCCCCCC(=O)O | inactive | inactive | inactive |  |  | inactive | inactive | inactive | inactive | inactive | inactive | inactive | inactive | inactive | 9.73% | 11.2% |  |  |
| CCCOc1ccccc1-c1nc2n[nH]nc2c(=O)[nH]1 | inactive | inactive | inactive |  |  | inactive | inactive | inactive | inactive | inactive | inactive | inactive | inactive | inactive | -3.13% | 3.38% |  |  |
| CCN(Cc1ccncc1)C(=O)C(CO)c1ccccc1 (stereo not drawn) | inactive | inactive | inactive |  |  | inactive | inactive | inactive | inactive | inactive | inactive | inactive | inactive | inactive | 3.05% | -7.78% |  |  |
| COc1ccc(CN(CCN(C)C)c2ccccn2)cc1 | inactive | inactive | inactive |  |  | inactive | inactive |  | inactive | inactive |  | inactive | inactive | inactive | -7.89% | -2.95% |  |  |
| O=C(O)CN(CCOCCOCCN(CC(=O)O)CC(=O)O)CC(=O)O | inactive | inactive | inactive |  |  | inactive | inactive | inactive | inactive | inactive | inactive | inactive | inactive | inactive | 8.03% | 13.7% |  |  |
| Cc1ccc(Cl)c(Nc2ccccc2C(=O)O)c1Cl | inactive | inactive | inactive |  |  | inactive | inactive | inactive | inactive | inactive | inactive | inactive | inactive | inactive | -0.156% | -3.06% |  |  |
| NC(=O)c1cn(Cc2c(F)cccc2F)nn1 | inactive | inactive | inactive |  |  | inactive | inactive | inactive | inactive | inactive | inactive | inactive | inactive | inactive | 14.6% | 0.958% |  |  |
| CN(C)C(=O)Oc1cccc([N+](C)(C)C)c1 | inactive | inactive | inactive |  |  | inactive | inactive | inactive | inactive | inactive | inactive | inactive | inactive | inactive | 4.77% | -6.35% |  |  |
| CNCCC(Oc1ccccc1OC)c1ccccc1 (stereo not drawn) | inactive | inactive | inactive |  |  | inactive | 4.47 µM (active) | 10 µM (active) |  |  |  | inactive |  | inactive | 3.02% | -7.17% |  |  |
| COc1cc2c(cc1OC)-c1cc(=Nc3c(C)cc(C)cc3C)n(C)c(=O)n1CC2 | inactive | inactive | inactive | 2.82 µM (active) | 2.51 µM (active) | 2.51 µM (active) | 0.891 µM (active) | 2.82 µM (active) | 3.55 µM (active) | 7.94 µM (active) | 3.55 µM (active) | 2.82 µM (active) | 5.62 µM (active) | 3.98 µM (active) |  |  |  |  |
| C[N+](C)(C)CCOC(=O)CCC(=O)OCC[N+](C)(C)C | inactive | inactive | inactive |  |  | inactive | inactive | inactive | inactive | inactive | inactive | inactive | inactive | inactive | 1.72% | 1.32% |  |  |
| CCN(CC)CCNC(=O)c1cc(S(C)(=O)=O)ccc1OC | inactive | inactive | inactive |  |  | inactive | inactive | inactive | inactive | inactive | inactive | inactive | inactive | inactive |  |  | 11.8% | 10.3% |
| CCCCCN(CCCCC)C(=O)C(CCC(=O)O)NC(=O)c1ccc(Cl)c(Cl)c1 (stereo not drawn) | inactive | inactive | inactive |  |  | inactive | inactive | inactive | inactive | inactive | inactive | inactive | inactive | inactive | 16.8% | 7.13% |  |  |
| CN(C)CC/C=C1\c2ccccc2COc2ccccc21 | inactive | inactive | inactive |  |  | inactive | 12.6 µM (active) | 8.91 µM (active) |  |  |  |  |  | inactive | 0.213% | 6.5% |  |  |
| Cc1nnc(SCC2=C(C(=O)O)N3C(=O)[C@@H](NC(=O)Cn4cnnn4)[C@H]3SC2)s1 | inactive | 20.2 µM (active) | inactive |  |  | inactive | inactive | inactive | inactive | inactive | inactive | inactive | inactive | inactive | 11.1% | 2.94% |  |  |
| CCN1CCc2nc(N)oc2CC1 | inactive | inactive | inactive |  |  | inactive | inactive | inactive | inactive | inactive | inactive | inactive | inactive | inactive | 1.51% | 1.64% |  |  |
| Cc1nc2c([nH]1)c(=O)n(C)c(=O)n2Cc1ccco1 | inactive | inactive | inactive |  |  | inactive | inactive | inactive | inactive | inactive | inactive | inactive | inactive | inactive | -3.89% | -2.06% |  |  |
| CN(C)CCCN1c2ccccc2Sc2ccccc21 | inactive | inactive | inactive |  |  | inactive | 3.16 µM (active) | 3.16 µM (active) |  |  |  |  |  | inactive |  |  | 8.14% | 20.7% |
| O=C(O)CN(CCN(CC(=O)O)CC(=O)O)CCN(CC(=O)O)CC(=O)O | 2.82 µM (active) | inactive | inactive |  |  | inactive | inactive | inactive | inactive | inactive | inactive | inactive | inactive | inactive | 7.8% | -1.15% |  |  |
| CN(C(=O)CCCOc1ccc2[nH]c(=O)ccc2c1)C1CCCCC1 | inactive | inactive | inactive |  |  | inactive | 11.2 µM (active) | inactive | inactive | inactive | inactive |  | inactive | inactive | -9.28% | 16% |  |  |
| Cc1ccc(=O)n(-c2ccccc2)c1 | inactive | inactive | inactive |  |  | inactive | inactive | inactive | inactive | inactive | inactive | inactive | inactive | inactive | 12.4% | 18.6% |  |  |
| c1cnc(N2CCN(Cc3ccc4c(c3)OCO4)CC2)nc1 | inactive | inactive | inactive |  |  | inactive | inactive | inactive | inactive | inactive | inactive | inactive | inactive | inactive | 13.8% | 17.3% |  |  |
